The record followed here is PubChem BioAssay (Tox21).

The structures appear in SMILES notation. Inconclusive results are not listed. A number with no mark means an inactive call. Active and inactive are the calls of the source. Calls follow the shape of the dose curve; as a rule, active = well fitted cell-killing curve with a large enough effect in the repeat runs; inconclusive = weak or mixed curves, or effect the other way; inactive = flat fitted curve, though single readings scatter.
% is scaled to controls: 0 for no effect and ±100 for the full control effect; potency is read from the fitted curve at half-maximal effect.

A short description of the experiment: qHTS assay to identify small molecule that activate the aryl hydrocarbon receptor (AhR) signaling pathway - cell viability counter screen (AID 743086). Also: nearly all actives have a fitted effect of over 45% in size. The conditions noted are these: HepG2-AhR-luc viability, CellTiter-Fluor, 24 h; series mostly up to 70.3 µM; viability change, negative = cytotoxic: at the top concentration. In short, it runs like this: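 Cytotoxicity counter screen: CellTiter-Fluor signal (30 min, 37 C) in 4000 HepG2 cells/well carrying the DRE-luciferase reporter, following 24 h compound exposure at 37 C.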
Regarding `O=C1/C(=C\c2cccs2)CCC/C1=C\c1cccs1`, the Potency is 11.9 µM (active). As to `CO[C@@H]1[C@@H](O[C@@H]2O[C@H](C)[C@@H](O[C@H]3C[C@@](C)(O)[C@@H](O)[C@H](C)O3)[C@H](N(C)C)[C@H]2O)[C@@H](CC=O)C[C@@H](C)[C@@H](O[C@@H]2CC[C@H](N(C)C)[C@@H](C)O2)/C=C/C=C/C[C@@H](C)OC(=O)C[C@H]1O`, the “viability change, negative = cytotoxic” value was -6.43% [at 32.5 µM]. Same read-out and setting: the value for `CC(C)CN(C[C@@H](O)[C@H](Cc1ccccc1)NC(=O)O[C@@H]1CCOC1)S(=O)(=O)c1ccc(N)cc1` was 5.66%; that for `CCC(=O)NCCC1CCc2ccc3c(c21)CCO3` (centres undefined) was 6.54%. `CC(C(=O)O)c1ccc(N2Cc3ccccc3C2=O)cc1` (centres undefined): the “viability change, negative = cytotoxic” value was 4.87%.

As for `CC[C@@H]1/C=C(\C)C[C@H](C)C[C@H](OC)[C@H]2O[C@@](O)(C(=O)C(=O)N3CCCC[C@H]3C(=O)O[C@H](/C(C)=C/[C@@H]3CC[C@@H](Cl)[C@H](OC)C3)[C@H](C)[C@@H](O)CC1=O)[C@H](C)C[C@@H]2OC`, the “viability change, negative = cytotoxic” value was -2.59%.

Turning to `O=C(O)[C@H](CC(=O)N1C[C@H]2CCCC[C@H]2C1)Cc1ccccc1`, the “viability change, negative = cytotoxic” value is 22.2%. On to `CC[C@@H](C(=O)[C@@H](C)[C@@H](O)[C@H](C)[C@@H]1O[C@@H]([C@@H](CC)C(=O)O)CC[C@@H]1C)[C@H]1O[C@]2(C=C[C@@H](O)[C@]3(CC[C@@](C)([C@H]4CC[C@](O)(CC)[C@H](C)O4)O3)O2)[C@H](C)C[C@@H]1C`, for which the “viability change, negative = cytotoxic” value is -10.8%. On to `COC(=O)[C@H]1[C@H]2C[C@@H]3c4[nH]c5cc(OC)ccc5c4CCN3C[C@H]2C[C@@H](OC(=O)/C=C/c2cc(OC)c(OC)c(OC)c2)[C@@H]1OC`, for which the “viability change, negative = cytotoxic” value is 3.47% [at 32.5 µM].
